# Laboratory results published in PubChem BioAssay (NCI).
# Compounds without any hit were thinned out: in the full panel of roughly 79,000, 15% have a hit. A number with no mark means an inactive call. Activity calls are given as the source filed them. Rule as the data show it: active = growth inhibition above about 70%; inactive = the rest.
# What was measured:
# [1] = NCI Yeast Anticancer Drug Screen. Data for the rad50 strain (AID 155);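 also: 0% = growth of vehicle-only cultures of the same strain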; conditions: S. cerevisiae rad50 strain growth inhibition, hits give high values
# Procedure, shortened: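 Vehicle-treated cultures provide the reference for the growth inhibition reported for compound-exposed, repair-deficient yeast.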
# [2] = NCI Yeast Anticancer Drug Screen. Data for the mec2-1 strain (AID 157); conditions: S. cerevisiae mec2-1 strain, hits give high values
# Procedure, shortened: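 Readout is yeast growth inhibition, normalised to vehicle-treated controls, in the mec2-1 strain exposed to compound.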
# [3] = NCI Yeast Anticancer Drug Screen. Data for the sgs1 mgt1 strain (AID 161);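 also: 0% = growth of cultures given vehicle only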; conditions: S. cerevisiae sgs1 mgt1 strain, hits give high values
# Procedure, shortened: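 Compounds are added to genetically altered yeast, and growth is compared with cultures given vehicle alone to give percent inhibition.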
# [4] = NCI Yeast Anticancer Drug Screen. Data for the cln2 rad14 strain (AID 165);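 also: 0% = growth equal to vehicle treated cultures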; conditions: S. cerevisiae cln2 rad14 strain, hits give high values
# Procedure, shortened: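 Relative to vehicle controls, growth inhibition of compound-treated cln2 rad14 yeast was recorded.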
# [5] = NCI Yeast Anticancer Drug Screen. Data for the bub3 strain (AID 167); conditions: S. cerevisiae bub3 mutant strain, hits give high values
# Procedure, shortened: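 Mutant yeast screening strain plus compound; vehicle-treated cultures serve as the 0% inhibition reference.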
# [6] = NCI Yeast Anticancer Drug Screen. Data for the mlh1 rad18 strain (AID 175); conditions: S. cerevisiae mlh1 rad18 strain growth inhibition, hits give high values
# Procedure, shortened: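 Test agents were incubated with a yeast strain of defined genotype (DNA damage repair defect). Inhibition of growth was derived by comparison with vehicle-exposed cultures.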
# [7] = at 5.0 µM (retest, dose inferred, filed as 0.5)
# [8] = at 50.0 µM (retest, dose inferred, filed as 5.0)
Compound,"growth inhibition [1, 7]","growth inhibition [1, 8]",growth inhibition ([1]; at 50.0 µM),"growth inhibition [2, 7]","growth inhibition [2, 8]",growth inhibition ([2]; at 50.0 µM),"growth inhibition [3, 7]","growth inhibition [3, 8]",growth inhibition ([3]; at 50.0 µM),"growth inhibition [4, 7]","growth inhibition [4, 8]",growth inhibition ([4]; at 50.0 µM),"growth inhibition [5, 7]","growth inhibition [5, 8]",growth inhibition ([5]; at 50.0 µM),"growth inhibition [6, 7]","growth inhibition [6, 8]",growth inhibition ([6]; at 50.0 µM)
COc1ccc2c(c1)[n+]([O-])c(-c1ccc(C)cc1)c(N)[n+]2[O-],17%,98% (active),99.4% (active),22%,99% (active),99.5% (active),38%,100% (active),99.3% (active),34%,96% (active),98.8% (active),75% (active),99% (active),99.4% (active),63%,98% (active),99.2% (active)
O=C(Oc1c([N+](=O)[O-])cc(-c2ccc([N+](=O)[O-])cc2)cc1[N+](=O)[O-])c1ccccc1,32%,56%,74.7% (active),86% (active),89% (active),78.1% (active),80% (active),87% (active),82.5% (active),34%,76% (active),79.3% (active),49%,74% (active),74.3% (active),82% (active),83% (active),82.7% (active)
CN(C)CC(CN(C)C)C(=O)C1CCCCC1,25%,90% (active),81.2% (active),2%,96% (active),94.7% (active),-9%,71% (active),76.8% (active),19%,89% (active),10.3%,7%,98% (active),23.2%,12%,95% (active),96.6% (active)
COc1ccc(-c2cc(-c3ccc4c(c3)CC(C)O4)nc(N)n2)cc1 (stereo not drawn),20%,1%,90.8% (active),0%,-14%,90.8% (active),20%,3%,91.2% (active),19%,15%,86.5% (active),19%,15%,88.7% (active),-16%,-19%,88.7% (active)
CCC(=O)Nc1ccc(NC(C)=O)cc1,-6%,-9%,-17.6%,-9%,1%,-6.9%,-5%,6%,-8.65%,6%,-16%,-11.6%,-10%,-3%,23.2%,-8%,-28%,-8.9%
CC(=O)OCc1ccc([N+](=O)[O-])o1,2%,78% (active),96.3% (active),-7%,22%,98.3% (active),3%,67%,64.3%,0%,96% (active),98.2% (active),-2%,73% (active),98.9% (active),1%,86% (active),98% (active)
CC(SC1=CC(=O)c2c(Cl)ccc(O)c2C1=O)C(=O)O (stereo not drawn),10%,13%,5.7%,2%,16%,1.25%,22%,30%,-25.1%,-9%,7%,-47.5%,0%,17%,6%,3%,26%,8.35%
CCC[CH2][Sn]([CH2]CCC)([O]C(=O)c1cc(F)ccc1F)[O][Sn]([CH2]CCC)([CH2]CCC)[O]C(=O)c1cc(F)ccc1F,83% (active),94% (active),65.3%,87% (active),97% (active),69.3%,85% (active),96% (active),63.2%,74% (active),90% (active),57.5%,93% (active),97% (active),81% (active),89% (active),96% (active),85.9% (active)
Cc1ccc2ccc3c(CCN(C)C)cc4c(c3c2c1O)OCO4,-1%,22%,90.8% (active),-4%,57%,67.3%,-1%,75% (active),91.2% (active),-1%,64%,95.2% (active),-2%,86% (active),92.5% (active),-5%,53%,94.3% (active)
O=[N+]([O-])c1c[nH]c2ncnc(SCc3ccccc3)c12,98% (active),98% (active),100% (active),99% (active),99% (active),99.3% (active),99% (active),99% (active),99.2% (active),86% (active),99% (active),94.3% (active),97% (active),99% (active),98.7% (active),98% (active),98% (active),98.9% (active)
COC(=O)c1ccc(NCC2=C(Br)C(=O)C=CC2=O)cc1Cl,43%,98% (active),89.4% (active),35%,98% (active),77.6% (active),35%,98% (active),92.3% (active),43%,98% (active),88.8% (active),44%,98% (active),90.8% (active),37%,97% (active),89.7% (active)
O=C1CCCCCCC2=C1C(Sc1ccccc1)CC2 (stereo not drawn),-27%,34%,78.8% (active),-6%,25%,52.4%,-16%,35%,75.2% (active),13%,28%,45.6%,3%,69%,60.1%,-13%,80% (active),54.1%
Fc1ccc2c(c1)Nc1cc(F)cc(F)c1S2,-4%,54%,2.7%,-5%,12%,-2%,-4%,36%,65.7%,0%,1%,2.75%,-3%,5%,40.8%,-6%,48%,21.5%
CC(O)CCc1nc2ccccc2[nH]1 (stereo not drawn),3%,-4%,17.3%,2%,-3%,3.15%,-1%,0%,-1.3%,2%,27%,57.2%,3%,6%,-6.65%,0%,-8%,11.7%
CCCCCCCCCCCCCCCCOC(=O)C[n+]1cccc(C(N)=O)c1,2%,50%,89.8% (active),8%,85% (active),94.4% (active),27%,92% (active),97.2% (active),-5%,22%,36%,-1%,79% (active),73% (active),42%,82% (active),92.3% (active)
CC1=C(C(=O)OCCO[N+](=O)[O-])C(c2cccc([N+](=O)[O-])c2)C(C(=O)OC(C)C)=C(C)N1 (stereo not drawn),13%,91% (active),79.2% (active),10%,92% (active),83% (active),-22%,91% (active),87.5% (active),-3%,87% (active),81.5% (active),-3%,88% (active),85.3% (active),12%,95% (active),71% (active)
O=P(Nc1ccccc1)(OCc1ccccc1)OCc1ccccc1,-4%,98% (active),98.5% (active),12%,99% (active),94.7% (active),-4%,99% (active),98.8% (active),13%,99% (active),67%,0%,99% (active),40.8%,5%,99% (active),99.1% (active)
CCOC(=O)NN(C(=O)OCC)c1ccc(N=Nc2ccc(OC)cc2)n1C,1%,84% (active),46%,-25%,85% (active),60.8%,-22%,87% (active),70.3% (active),29%,70% (active),71.5% (active),-40%,78% (active),74% (active),-32%,77% (active),69.9%
COc1ccc(/C=C/C(C(=O)O)C(=O)O)cc1,19%,65%,82.7% (active),-20%,84% (active),76% (active),6%,59%,76% (active),37%,47%,44.4%,14%,88% (active),82.5% (active),-4%,89% (active),78% (active)
Clc1ccc(C2=NCON=C2c2ccc(Cl)cc2)cc1,17%,97% (active),87.9% (active),7%,99% (active),90.5% (active),10%,99% (active),91% (active),9%,98% (active),89.5% (active),20%,99% (active),90.8% (active),7%,97% (active),-18.7%
OCCc1c2ccccc2cc2ccccc12,-135%,-50%,41.5%,-44%,-41%,10.6%,-61%,-36%,11.7%,-52%,-48%,11.8%,-60%,-43%,3.35%,-127%,-74%,59.8%
O=c1sc(=S)[nH]c2ccccc12,-3%,10%,76.8% (active),6%,43%,69.1%,3%,41%,78.9% (active),-4%,3%,71.5% (active),-1%,7%,67.5%,16%,31%,72.2% (active)
Clc1ccc(CN2COc3c(cc(Cl)c4cccnc34)C2)c(Cl)c1,6%,98% (active),23.6%,-20%,91% (active),22.9%,-1%,97% (active),-6.85%,-9%,97% (active),46.1%,0%,98% (active),3%,0%,95% (active),1.4%
O=C(O)c1c([N+](=O)[O-])cc(C(F)(F)F)cc1[N+](=O)[O-],-20%,6%,-1.7%,0%,13%,4.3%,1%,11%,14.9%,9%,43%,-29.6%,1%,10%,-3.55%,43%,9%,29%
S=C(Nc1ccccc1)NC1CCCCCCCCC1,-2%,29%,77% (active),-8%,42%,54.9%,5%,53%,90.6% (active),-59%,71% (active),60.7%,-5%,27%,30.8%,0%,44%,88.7% (active)
CCOC(=O)C(NC(C)=O)[CH](c1ccccc1)[Sn]([Cl])([c]1ccccc1)[c]1ccccc1 (stereo not drawn),-7%,-13%,59.4%,-1%,-12%,65.7%,-8%,-5%,64.7%,-22%,-2%,49.1%,-14%,12%,37.4%,1%,1%,60.5%
